Usually AC50 stands for the midpoint of the concentration-response curve, whichever way the signal moves.

Activity calls are given as the source filed them. The calls were made as follows: active = hit-call score of the fitted dose curve at least 0.9, where 1 is the maximum; inactive = score below 0.9.

Assay [1] can be described thus: ATG_ISRE_CIS: Attagene CIS-FACTORIAL HepG2 Assay for human Interferon Regulatory Factor 1 (IRF1) binding to an Interferon-Stimulated Response Element (ISRE) (AID 2282948). Conditions: HepG2 ISRE cis-reporter (Attagene), mRNA transcription readout; actives raise or lower the signal. Put shortly:
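Multiplexed mRNA reporter readout in human liver HepG2 cells: cis-element-driven reporters transfected, compound added for 24 h, transcripts amplified, fluorescently labelled and sized by capillary electrophoresis; curve fitting bidirectional against DMSO.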

Assay [2] can be described thus: ATG_M_32_CIS: Attagene CIS-FACTORIAL HepG2 Assay for M32 Transcription Factor (Internal Marker) (AID 2282949).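 Also: background control marker of the multiplexed CIS panel rather than a real target.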 Conditions: HepG2 Attagene cis-factorial M32 reporter, mRNA; actives raise or lower the signal. Put shortly: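 HepG2 transfectants (cis-regulated reporter transcription units) dosed 24 h. Reporter mRNA by RT-PCR plus CE, analysed as gain or loss relative to DMSO.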

Assay [3] is described as follows: ATG_M_06_CIS: Attagene CIS-FACTORIAL HepG2 Assay for M06 Transcription Factor (Internal Marker) (AID 2282950). Particulars: HepG2 Attagene CIS-FACTORIAL M06 internal marker reporter; actives raise or lower the signal. Put shortly:
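Serves as a background control readout. Transfected HepG2 exposed to compounds for 24 h, then reporter transcripts quantified by fluorescent RT-PCR and capillary electrophoresis. Both directions fitted against DMSO baseline.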

Assay [4] concerns the target Hepatocyte nuclear factor 6 (Homo sapiens) (UniProt Q9UBC0). Nature of the assay: ATG_HNF6_CIS: Attagene CIS-FACTORIAL HepG2 Assay for human Hepatocyte Nuclear Factor 6 (HNF6) (AID 2282952). Conditions: HepG2 Attagene cis-factorial HNF6 reporter transcription; actives raise or lower the signal. In a few lines: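 Readout: fluorescent reporter-transcript fragments resolved by capillary electrophoresis after RT-PCR, reflecting endogenous factor activity in transfected HepG2. Exposure 24 h. Gain or loss of signal fitted bidirectionally against DMSO.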

Assay [5] concerns the target Heat shock factor protein 1 (Homo sapiens) (UniProt Q00613). Nature of the assay: ATG_HSE_CIS: Attagene CIS-FACTORIAL HepG2 Assay for human Heat Shock Transcription Factor 1 (HSE) (AID 2282953). Particulars: HepG2 HSE cis-reporter, Attagene RNA transcription; actives raise or lower the signal. Put shortly:
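Endogenous transcription factor activity in transiently transfected HepG2, read as reporter mRNA by RT-PCR with fluorescent capillary electrophoresis after 24 h. Gain or loss of signal fitted versus DMSO baseline.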

Assay [6] is described as follows: ATG_MRE_CIS: Attagene CIS-FACTORIAL HepG2 Assay for human Metal Responsive Element (MRE) (AID 2282954). Conditions: HepG2 MRE cis-reporter transcription, Attagene multiplex; actives raise or lower the signal. Put shortly: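 Cells were transfected with cis-promoter reporter transcription units, then dosed for 24 h. RNA was reverse-transcribed, amplified, fluorescently labelled and resolved by capillary electrophoresis, and activity was fitted in both directions relative to DMSO.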

Assay [7] addresses Paired box protein Pax-6 (Homo sapiens) (UniProt P26367). The assay can be described thus: ATG_Pax6_CIS: Attagene CIS-FACTORIAL HepG2 Assay for human Paired Box 6 (PAX6) (AID 2282956). Conditions: HepG2 CIS-FACTORIAL PAX6 reporter transcription, RNA readout; actives raise or lower the signal. In a few lines:
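Fluorescent RT-PCR products separated by capillary electrophoresis report PAX6-linked promoter mRNA in HepG2 cells 24 h post-dose. Curves fitted bidirectionally, DMSO as negative control.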

A short description of assay [8]: ATG_PXRE_CIS: Attagene CIS-FACTORIAL HepG2 Assay for human Pregnane X Receptor Element (PXRE) (AID 2282957). Conditions: HepG2 Attagene CIS-FACTORIAL PXRE reporter, mRNA; actives raise or lower the signal. Put shortly:
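Read-out: fluorescence of reporter-specific RT-PCR products resolved by capillary electrophoresis, fitted bidirectionally relative to DMSO. Human HepG2 liver cells carried transfected cis-promoter reporter units and were exposed to chemicals for 24 h.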

A short description of assay [9]: ATG_PPRE_CIS: Attagene CIS-FACTORIAL HepG2 Assay for human Peroxisome Proliferator-activated Response Element (PPRE) (AID 2282958). Particulars: HepG2 PPRE cis-element reporter, Attagene transcription factor profiling; actives raise or lower the signal. Put shortly: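 Measured endpoint: PPRE-controlled reporter mRNA, detected by RT-PCR and capillary electrophoresis fluorescence, from transiently transfected HepG2 cells 24 h after dosing. Curves fitted in both directions using DMSO baseline.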

Assay [10] can be described thus: ATG_RORE_CIS: Attagene CIS-FACTORIAL HepG2 Assay for human RAR-related Orphan Receptor Element (RORE) (AID 2282959). Particulars: HepG2 Attagene cis-factorial RORE reporter, mRNA; actives raise or lower the signal. In a few lines:
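Transiently transfected HepG2 reporter cells were treated 24 h. Reporter transcripts were detected by RT-PCR and capillary electrophoresis, with bidirectional fitting against DMSO.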

Assay [11] can be described thus: ATG_Sox_CIS: Attagene CIS-FACTORIAL HepG2 Assay for human SRY-box transcription factor (SOX) (AID 2282960). Particulars: HepG2 Attagene cis-factorial SOX reporter, mRNA; actives raise or lower the signal. In a few lines:
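Gain- or loss-of-signal endpoint, fitted bidirectionally with DMSO as negative control. Based on reporter mRNA from transfected HepG2 cells harvested 24 h post-treatment and quantified via RT-PCR and capillary electrophoresis.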

A short description of assay [12]: ATG_SREBP_CIS: Attagene CIS-FACTORIAL HepG2 Assay for human Sterol Regulatory Element Binding (SREBP) (AID 2282962). Particulars: HepG2 Attagene cis-factorial SREBP reporter, mRNA; actives raise or lower the signal. In a few lines: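 Endogenous factor activity is measured in HepG2 through multiplexed reporter units under cis-element control. Following a 24 h incubation, reporter transcripts are reverse-transcribed, PCR-amplified and sized by capillary electrophoresis; activity is fitted in both directions relative to DMSO.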

For assay [13], the target named is Signal transducer and activator of transcription 3 (Homo sapiens) (UniProt P40763). Nature of the assay: ATG_STAT3_CIS: Attagene CIS-FACTORIAL HepG2 Assay for human Signal Transducer and Activator of Transcription 3 (STAT3) (AID 2282963). Conditions: HepG2, Attagene cis-factorial STAT3 reporter transcription; actives raise or lower the signal. Put shortly: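 HepG2, MRTU-transfected, 24 h dosing. RNA → RT → PCR → FAM label → HpaI → CE. Bidirectional fit vs DMSO.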
Signal transducer and activator of transcription 3 (Homo sapiens), sequence (P40763 whole entry, looked up): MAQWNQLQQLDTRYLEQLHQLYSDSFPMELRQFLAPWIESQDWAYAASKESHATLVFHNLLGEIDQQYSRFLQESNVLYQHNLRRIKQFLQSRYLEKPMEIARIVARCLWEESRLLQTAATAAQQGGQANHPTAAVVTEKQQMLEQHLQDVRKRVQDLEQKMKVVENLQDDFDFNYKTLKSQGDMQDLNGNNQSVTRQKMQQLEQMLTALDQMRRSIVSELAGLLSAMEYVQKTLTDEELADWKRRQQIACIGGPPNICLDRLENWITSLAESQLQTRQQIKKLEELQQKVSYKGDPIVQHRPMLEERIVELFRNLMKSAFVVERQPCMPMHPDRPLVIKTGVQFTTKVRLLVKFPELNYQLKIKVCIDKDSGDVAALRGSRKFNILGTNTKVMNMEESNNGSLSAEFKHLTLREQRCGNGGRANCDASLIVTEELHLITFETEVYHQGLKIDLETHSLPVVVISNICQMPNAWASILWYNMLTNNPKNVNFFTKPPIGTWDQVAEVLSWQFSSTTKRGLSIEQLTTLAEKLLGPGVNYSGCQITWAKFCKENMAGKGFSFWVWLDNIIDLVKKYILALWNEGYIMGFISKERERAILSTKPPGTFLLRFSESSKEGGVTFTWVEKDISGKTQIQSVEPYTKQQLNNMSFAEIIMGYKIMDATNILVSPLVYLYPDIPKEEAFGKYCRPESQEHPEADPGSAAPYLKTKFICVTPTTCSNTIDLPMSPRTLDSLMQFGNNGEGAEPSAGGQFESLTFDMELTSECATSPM

Assay [14] is described as follows: ATG_TA_CIS: Attagene CIS-FACTORIAL HepG2 Assay for human TA Basal Promoter (AID 2282964). Particulars: HepG2 Attagene CIS-factorial TA basal promoter reporter; actives raise or lower the signal. In a few lines: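 Background-control readout: TA basal promoter reporter mRNA, fitted in both directions relative to DMSO. Measured by RT-PCR and capillary electrophoresis 24 hours after treating HepG2 human liver cells transiently carrying multiplexed cis-regulated reporter constructs.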

Assay [15] is described as follows: ATG_TCF_b_cat_CIS: Attagene CIS-FACTORIAL HepG2 Assay for human T-Cell-Factor with beta-catenin (TCF/b-cat) (AID 2282965). Particulars: HepG2 TCF/beta-catenin cis-reporter transcription, actives raise or lower the signal. Put shortly:
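Using capillary electrophoresis as the read-out, labelled reporter cDNA fragments from transiently transfected HepG2 were sized and quantified. Exposure lasted 24 hours; activity in either direction was referenced to DMSO.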

In assay [16] the target is Hypoxia-inducible factor 1-alpha (Homo sapiens) (UniProt Q16665). Nature of the assay: ATG_HIF1a_CIS: Attagene CIS-FACTORIAL HepG2 Assay for human Hypoxia Inducible Factor 1 (HIF1A) (AID 2282951). Conditions: HepG2 Attagene cis-factorial HIF1a reporter transcription; actives raise or lower the signal. Put shortly: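 Dosed 24 h, transfected HepG2 cells yielded total RNA whose reporter transcripts were RT-PCR-amplified and sized by capillary electrophoresis using fluorescent labelling; DMSO defined baseline, with gain and loss of signal both fitted.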
Hypoxia-inducible factor 1-alpha (Homo sapiens), sequence (Q16665 whole entry, looked up): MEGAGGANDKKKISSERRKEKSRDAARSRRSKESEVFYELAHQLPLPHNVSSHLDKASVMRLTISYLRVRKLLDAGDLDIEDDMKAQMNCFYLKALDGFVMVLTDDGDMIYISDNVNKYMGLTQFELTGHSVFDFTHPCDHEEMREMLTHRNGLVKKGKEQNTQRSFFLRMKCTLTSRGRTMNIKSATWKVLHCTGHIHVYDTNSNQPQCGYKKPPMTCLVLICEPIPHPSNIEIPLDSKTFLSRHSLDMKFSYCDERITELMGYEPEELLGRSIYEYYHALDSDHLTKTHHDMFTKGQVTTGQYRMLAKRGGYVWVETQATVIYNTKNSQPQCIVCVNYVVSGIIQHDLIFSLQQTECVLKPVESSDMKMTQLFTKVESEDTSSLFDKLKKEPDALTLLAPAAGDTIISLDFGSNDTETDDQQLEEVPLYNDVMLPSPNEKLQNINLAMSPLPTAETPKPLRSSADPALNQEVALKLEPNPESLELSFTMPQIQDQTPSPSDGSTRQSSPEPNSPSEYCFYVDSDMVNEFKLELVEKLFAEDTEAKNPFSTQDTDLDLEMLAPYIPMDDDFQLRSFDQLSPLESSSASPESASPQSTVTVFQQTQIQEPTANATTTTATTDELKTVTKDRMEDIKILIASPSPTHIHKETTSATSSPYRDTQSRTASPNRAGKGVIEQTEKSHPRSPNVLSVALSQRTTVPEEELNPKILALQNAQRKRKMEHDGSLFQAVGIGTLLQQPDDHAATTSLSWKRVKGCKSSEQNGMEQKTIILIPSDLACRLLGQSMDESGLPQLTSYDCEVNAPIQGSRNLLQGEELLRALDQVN

A short description of assay [17]: ATG_PBREM_CIS: Attagene CIS-FACTORIAL HepG2 Assay for human Phenobarbital-responsive Enhancer Module (PBREM) (AID 2282955). Conditions: HepG2 PBREM cis-reporter, Attagene multiplexed transcription; actives raise or lower the signal. Put shortly: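 Transfected liver-derived HepG2 cells exposed 24 h; PBREM reporter transcript quantified via RT-PCR and capillary electrophoresis, with activity in either direction referenced to DMSO.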

For assay [18], the target named is Transcription factor Sp1 (Homo sapiens) (UniProt P08047). The assay can be described thus: ATG_Sp1_CIS: Attagene CIS-FACTORIAL HepG2 Assay for human Specificity Protein 1 (Sp1) (AID 2282961). Particulars: HepG2 Sp1 cis-reporter transcription, actives raise or lower the signal. Put shortly: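 Endpoint reflects endogenous Sp1 transcriptional activity, not an exogenous fusion protein: HepG2 cells with transfected cis-regulated reporters, 24 h dosing, RT-PCR/capillary electrophoresis mRNA read-out, DMSO-normalised bidirectional fit.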
Transcription factor Sp1 (Homo sapiens), sequence (P08047 whole entry, looked up, the tested form may be a part): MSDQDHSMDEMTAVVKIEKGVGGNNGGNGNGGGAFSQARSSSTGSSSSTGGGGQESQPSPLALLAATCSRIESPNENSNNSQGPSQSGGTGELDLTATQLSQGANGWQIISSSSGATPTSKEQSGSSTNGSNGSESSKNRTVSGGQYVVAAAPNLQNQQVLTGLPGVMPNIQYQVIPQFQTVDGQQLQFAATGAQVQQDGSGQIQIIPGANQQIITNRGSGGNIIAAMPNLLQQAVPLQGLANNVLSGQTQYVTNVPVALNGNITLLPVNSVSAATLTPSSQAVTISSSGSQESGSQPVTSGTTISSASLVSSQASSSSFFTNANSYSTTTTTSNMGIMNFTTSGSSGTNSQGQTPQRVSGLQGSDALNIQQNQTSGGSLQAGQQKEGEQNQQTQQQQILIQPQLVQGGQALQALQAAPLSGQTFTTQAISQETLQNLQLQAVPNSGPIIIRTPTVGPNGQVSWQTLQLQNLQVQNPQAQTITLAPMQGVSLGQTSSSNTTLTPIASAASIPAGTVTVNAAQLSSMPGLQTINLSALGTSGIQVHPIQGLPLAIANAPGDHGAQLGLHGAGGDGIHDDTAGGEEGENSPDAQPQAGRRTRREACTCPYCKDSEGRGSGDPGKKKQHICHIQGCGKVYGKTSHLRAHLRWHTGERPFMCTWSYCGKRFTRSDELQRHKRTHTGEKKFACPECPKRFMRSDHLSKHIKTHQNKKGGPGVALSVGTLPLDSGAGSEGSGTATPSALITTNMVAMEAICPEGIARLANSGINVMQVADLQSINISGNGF

Paired box protein Pax-6 (Homo sapiens), sequence (P26367 whole entry, looked up): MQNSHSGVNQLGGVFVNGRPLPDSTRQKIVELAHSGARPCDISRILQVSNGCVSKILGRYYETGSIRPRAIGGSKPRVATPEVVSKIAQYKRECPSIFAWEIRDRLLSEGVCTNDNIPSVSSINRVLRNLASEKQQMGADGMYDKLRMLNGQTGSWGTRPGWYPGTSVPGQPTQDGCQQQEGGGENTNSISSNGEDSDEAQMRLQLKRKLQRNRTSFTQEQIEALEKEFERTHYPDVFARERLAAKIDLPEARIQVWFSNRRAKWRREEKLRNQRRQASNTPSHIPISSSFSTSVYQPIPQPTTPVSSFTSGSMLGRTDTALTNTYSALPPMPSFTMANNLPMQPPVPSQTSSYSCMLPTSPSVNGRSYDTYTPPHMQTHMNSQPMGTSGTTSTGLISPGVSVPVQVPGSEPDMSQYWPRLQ
Hepatocyte nuclear factor 6 (Homo sapiens), sequence (Q9UBC0 whole entry, looked up, the tested form may be a part): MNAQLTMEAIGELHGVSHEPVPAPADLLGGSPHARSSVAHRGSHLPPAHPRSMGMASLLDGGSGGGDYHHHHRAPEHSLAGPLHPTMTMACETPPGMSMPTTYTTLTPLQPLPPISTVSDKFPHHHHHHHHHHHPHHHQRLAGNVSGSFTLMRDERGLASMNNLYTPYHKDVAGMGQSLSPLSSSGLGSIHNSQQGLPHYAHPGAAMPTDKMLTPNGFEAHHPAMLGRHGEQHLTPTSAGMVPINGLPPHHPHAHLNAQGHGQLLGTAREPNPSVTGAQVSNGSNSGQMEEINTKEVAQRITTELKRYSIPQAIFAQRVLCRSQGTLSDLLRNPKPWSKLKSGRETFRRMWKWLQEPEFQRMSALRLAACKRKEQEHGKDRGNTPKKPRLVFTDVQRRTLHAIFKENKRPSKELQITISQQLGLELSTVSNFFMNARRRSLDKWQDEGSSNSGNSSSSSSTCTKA
Heat shock factor protein 1 (Homo sapiens), sequence (Q00613 whole entry, looked up): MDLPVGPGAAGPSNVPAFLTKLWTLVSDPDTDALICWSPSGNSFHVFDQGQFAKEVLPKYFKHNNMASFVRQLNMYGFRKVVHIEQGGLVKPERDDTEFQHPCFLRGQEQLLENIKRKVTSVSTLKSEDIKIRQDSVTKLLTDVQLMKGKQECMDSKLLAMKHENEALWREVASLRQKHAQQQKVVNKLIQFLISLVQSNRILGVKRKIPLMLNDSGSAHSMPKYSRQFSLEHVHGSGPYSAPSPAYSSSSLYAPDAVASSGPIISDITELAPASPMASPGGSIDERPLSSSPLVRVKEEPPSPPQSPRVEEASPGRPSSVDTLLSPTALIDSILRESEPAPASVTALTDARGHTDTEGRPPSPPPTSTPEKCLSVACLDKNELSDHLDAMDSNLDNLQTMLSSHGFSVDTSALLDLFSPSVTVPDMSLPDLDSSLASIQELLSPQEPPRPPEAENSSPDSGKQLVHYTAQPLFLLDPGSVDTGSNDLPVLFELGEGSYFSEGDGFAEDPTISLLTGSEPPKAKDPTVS

Consider `OC[C@H]1O[C@@H](Oc2ccc(O)cc2)[C@H](O)[C@@H](O)[C@@H]1O`, for which the molecule was called inactive in assay [1], in assay [2], in assay [3], in assay [4], in [5] and in [6]. Also, the molecule was called inactive in assay [7], in assay [8], in assay [9], in assay [10], in [11] and in [12]. Further, the molecule was classed as inactive in [13], in assay [14] and in assay [15].
Consider `CCCCCCCCCCCC(=O)OCC(O)CO` (stereo not given), for which the molecule was classed as inactive in assay [1], in assay [2], in assay [16], in assay [4], in assay [5] and in assay [6]. The result in [17], in assay [7], in assay [10], in [11], in assay [18] and in [13] was inactive. In addition, the molecule was classed as inactive in assay [14]. In addition, the half-maximal activity concentration (AC50) in assay [8] was 169 µM (active).
With `Cc1ccc2c(c1)C(=O)OC2=O`, the outcome in assay [1], in assay [3], in assay [16], in assay [4], in assay [5] and in [6] was inactive. Moreover, the result in assay [17], in assay [7], in assay [8], in assay [9], in assay [11] and in assay [18] was inactive. Further, the outcome in assay [12], in [13], in [14] and in [15] was inactive.
Consider `CCN(CCN)c1cccc(C)c1`, for which the result in assay [1], in [3], in assay [16], in [4], in assay [6] and in assay [7] was inactive. In addition, the outcome in assay [10], in [11], in [18], in assay [13], in [14] and in assay [15] was inactive. The AC50 in assay [8] is 36.2 µM (active).
As to `Cc1occc(=O)c1OC(=O)C(C)C`, the call in assay [1], in assay [3], in assay [16], in assay [4], in assay [5] and in assay [6] was inactive. Further, the result in [8], in assay [10], in assay [11], in [18], in assay [12] and in assay [13] was inactive. The molecule was called inactive in [14] and in assay [15].
`CCCCCCCC(=O)OCCCCCC`: the molecule was called inactive in [1], in [2], in assay [3], in assay [4], in [5] and in [6]. Further, the outcome in assay [17], in [9], in [11], in [18], in [12] and in [13] was inactive. Moreover, the call in [14] and in [15] was inactive. The AC50 in assay [8] was 28.2 µM (active).
For the molecule `COS(=O)(=O)O`, the molecule was called inactive in assay [1], in [16], in assay [4], in assay [6], in assay [17] and in assay [8]. Further, the result in assay [10], in assay [11], in [18], in [12], in assay [13] and in [14] was inactive. In assay [15], the molecule was called inactive.
`CCC(=O)OCCOc1ccccc1`: the result in assay [1], in assay [3], in assay [16], in assay [4], in assay [5] and in assay [6] was inactive. Moreover, the molecule was called inactive in assay [7], in [8], in assay [10], in assay [11], in assay [18] and in assay [12]. The result in [13], in assay [14] and in assay [15] was inactive.

The values are drawn from PubChem BioAssay (EPA / NIEHS).
